Shown are actives, neighbours in structure and some others; about 17% of the full set was active somewhere.
TDP1 cell CPT: DT40-hTDP1 cell growth loss with CPT; AID 686979; chicken DT40 Tdp1-/-;hTDP1 cells + 20 nM CPT, ATP luminescence, 48 h; Potency, µM (series often up to 46.2 µM), for inactives: top-dose activity change, negative = growth inhibition, usual class: inhibitors; 420,000 compounds, 12% hits; also: % is scaled to controls: 0 for no effect and ±100 for the full control effect; nearly all actives have a fitted effect of over 55% in size
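Cell growth measured by CellTiter-Glo luminescence after a minimum 48 h, 37 C compound exposure with 20 nM CPT in Tdp1-knockout DT40 cells stably expressing hTDP1, seeded 400/well; qHTS titration format.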
DT40 TDP1 no CPT: qHTS for Inhibitors of human tyrosyl-DNA phosphodiesterase 1 (TDP1): qHTS in cells in absence of CPT; DT40 Tdp1-/- hTDP1 cells, no CPT, ATP luminescence, 48 h; Potency, µM (titrated, usually from 46.2 µM), for inactives: top-dose activity change, negative = growth inhibition, actives largely listed as inhibitors; 420,000 compounds, 15% hits; also: % is scaled to controls: 0 for no effect and ±100 for the full control effect; nearly all actives have a fitted effect of over 55% in size
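Compound effects on proliferation are scored in DT40 Tdp1-/-;hTDP1 cells in the absence of CPT. ATP levels (CellTiter-Glo luminescence) are recorded after a ≥48 hr, 37 °C incubation.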
ClpP mod: qHTS Assay for Activators of ClpP; ATP-dependent Clp protease proteolytic subunit (Bacillus subtilis (strain 168)), P80244; purified B. subtilis ClpP, FRET peptide cleavage, 20 min; Potency, µM (doses to about 57.5 µM), for the others: at the highest dose activity change, negative = active; 340,000 compounds, 1.9% hits; active = well fitted falling curve with a large enough effect; inconclusive = small, poorly fitted or top-dose-only effect; inactive = no such curve, though single readings can be large or run the other way; also: the source files actives as falling curves though it sought activators and does not explain the sign; nearly all actives have a fitted effect of over 65% in size
Target sequence (P80244 whole entry, looked up): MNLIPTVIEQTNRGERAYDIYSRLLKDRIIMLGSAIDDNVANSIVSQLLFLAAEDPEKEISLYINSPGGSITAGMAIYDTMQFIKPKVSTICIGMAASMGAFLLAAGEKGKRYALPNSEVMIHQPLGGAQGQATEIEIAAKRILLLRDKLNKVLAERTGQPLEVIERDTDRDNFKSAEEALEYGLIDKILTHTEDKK
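FRET quenching reversal measured ClpP activation: 10 microg/mL B. subtilis ClpP at pH 8 with the FRET-FV decapeptide, read at 430 nm after 320 nm excitation. The 20-min minus 0-min signal was scaled between DMSO/no-enzyme wells and ADEP (5.8 microM final).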
TDP1 inh: TDP1 (human) enzyme inhibition; Potency, µM (top dose mostly 130 µM), inactives show at the highest dose activity change, negative = inhibition, hits mostly inhibitors; 350,000 compounds, 0.28% hits; AID 485290; recombinant TDP1, AlphaScreen DNA substrate cleavage; also: % is scaled to controls: 0 for no effect and ±100 for the full control effect; nearly all actives have a fitted effect of over 40% in size
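E. coli-derived human Tdp1, 1 nM final. Cpd preinc 15 min RT; substrate 15 nM final, 5 min RT; AS bead mix 10 ug/ml final, 10 min RT. Signal loss = tyrosine-FITC cleavage. No-enzyme wells = max signal.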
Active calls of the source: *; u = inconclusive; x = not tested or not shown; ! = not confirmed by another sample; [ ] = remark or other dose. Unless noted, calls follow the shape of the dose curve; as a rule, active = well fitted curve in the direction sought with a large enough effect; inconclusive = small, poorly fitted or top-dose-only effect, or another doubt; inactive = no such curve, though single readings can be large; an effect the other way counts as inactive or inconclusive. Potency is read from the fitted curve at half-maximal effect.

SMILES	TDP1 cell CPT	DT40 TDP1 no CPT	ClpP mod	TDP1 inh
CC1Cc2ccccc2N1C(=O)CCn1c(=O)sc2ccccc21 (configuration not stated)	u	16.4µM*	-0.3%	x
COc1ccc(-c2cc3c(=O)n(CC(=O)N4CCN(C)CC4)ncn3n2)cc1	20.6µM*	-27.1%	-8.1%	x
CCOC(=O)N1CCN(c2c(NCc3ccccc3Cl)c(=O)c2=O)CC1	18.4µM*	29.1µM*	0.6%	x
Cc1nnc(NC(=O)CC23CC4CC(CC(C4)C2)C3)s1	-27.0%	u	-0.2%	x
COc1cc([N+](=O)[O-])c(C)cc1NC(=O)c1ccc(OC)c(OC)c1	-18.0%	u	-3.5%	x
Cc1ccccc1CN1CCCOCCS1(=O)=O	-2.3%	u	-0.8%	x
COc1ccc(OC)c(N(CC(=O)Nc2cccc3ccccc23)S(C)(=O)=O)c1	-1.7%	-4.4%	1.3%	x
Cc1ccc2oc(=O)c3cnn(CC(=O)N4CCN(c5ccc(F)cc5)CC4)c3c2c1	2.0%	-12.6%	-5.8%	-3.8%
Cc1ccc(NC2=NC3(CCCC3)N=C(N)N2)c(C)c1	2.91µM*	3.66µM*	0.2%	1.8%
Cc1ccc2nc(-c3ccccn3)c(Nc3ccc(F)cc3)n2c1	2.06µM*	2.31µM*	-1.0%	8.2%
Cc1oc(-c2ccc(Cl)cc2)nc1CN1CCC(C(=O)NCc2cccnc2)CC1	-3.3%	u	-6.4%	3.9%
CCC(/C=C1\Sc2ccc(OC)cc2N1CCO)=C\c1sc2ccc(OC)cc2[n+]1CCO	3.26µM*	5.17µM*	-2.3%	6.9%
CCOC(=O)Cn1c(=O)n(CC2CCCO2)c2nc(-c3ccc(C(C)C)cc3)nc(C(N)=O)c21 (configuration not stated)	x	x	3.9%	4.1%
COCCn1c(=O)c(-c2ccc(F)cc2)nc2cnc(OCc3ccccc3)nc21	0.7%	-7.5%	x	x
O=C1CCCN2N=C(SCC(=O)Nc3nccs3)SC2=N1	-4.5%	-10.3%	x	44.7µM*
CCOc1ccc(NC(=O)COC(=O)c2ccccc2OCc2ccccc2Br)cc1	3.7%	-7.5%	-14.1%	x
O=C(CCNS(=O)(=O)c1ccc(Br)cc1)NC1CCN(Cc2ccccc2)CC1	u	13µM*	-2.7%	0.1%
COC(=O)[C@]12CCCCC=C1N(Cc1ccco1)C(=O)[C@H](CC(=O)NCc1ccccc1)C2	-23.0%	-23.3%	-0.9%	x
CCN(CC)c1ccc(/C=N/n2nnnc2N)c(O)c1	14.6µM*	16.4µM*	-22.6%	-1.1%
CC(C)C[C@H](CO)N(Cc1ccccc1)S(=O)(=O)N(Cc1ccccc1)[C@@H](CO)CC(C)C	16.4µM*	11.6µM*!	-0.1%	-0.5%
COc1ccc(C(=O)N2CCN(c3ccc(C)cc3)CC2)cc1OC	u	u	0.4%	1.2%
Cc1nc(CC(=O)c2ccc(O)c(C)c2O)cs1	-5.4%	2.5%	0.2%	4.8%
COc1cc2cc(CN(CCc3cccc(C)c3)C(=S)NCCCN(C)C)c(=O)[nH]c2cc1OC	-28.6%	u	28.2µM*	4.7%
COc1ccc(S(=O)(=O)Nc2ccc(O)c3ccccc23)cc1	3.26µM*	4.61µM*	0.8%	4.1%
CC(C)(C)Cc1c(C2CCCCC2)nc2ccc(Cl)cn12	-5.7%	u	-15.6%	x
SMILES	TDP1 cell CPT	DT40 TDP1 no CPT	ClpP mod	TDP1 inh
O=C(CN1C(=O)NC(c2ccccc2)(c2ccccc2)C1=O)N1CCN(c2ccc(F)cc2)CC1	u	u	-2.1%	3.2%
Cc1nn(C)c(C(=O)Nc2ccc(Br)cc2F)c1Br	-0.7%	-23.4%	1.6%	2.7%
Cc1ccc(-c2csc(NC(=O)CSc3nnc4c(n3)[nH]c3ccccc34)n2)cc1	13µM*	5.8µM*	-0.5%	5.3%
COc1ccc(CCNC(=O)Nc2cc(F)c(F)cc2Cl)cc1OC	23.1µM*	8.2µM*	0.0%	5.2%
Cc1ccccc1Nc1nnc(-c2ccc(C)c(S(=O)(=O)N3CCOCC3)c2)c2ccccc12	u	16.4µM*	0.5%	0.4%[12.3 µM]
CC(C)NC(=O)c1ccc(Cn2c(=O)c3cccn3c3cccnc32)cc1	3.8%	u	-19.1%	2.6%

High-throughput results: PubChem BioAssay, National Center for Advancing Translational Sciences (NCATS)
